Each structure is given as a SMILES string.

This experiment deals with Torsin-1A (Homo sapiens) (UniProt O14656). Briefly: torsin A binders from cell lysate, primary screen, small-molecule microarray, wild-type, 635/667 nm (AID 1149). The following applies: COS7 hTOR1A-WT lysate, 635 nm fluorescence, higher = more signal.
Torsin-1A (Homo sapiens), sequence (O14656 whole entry, looked up): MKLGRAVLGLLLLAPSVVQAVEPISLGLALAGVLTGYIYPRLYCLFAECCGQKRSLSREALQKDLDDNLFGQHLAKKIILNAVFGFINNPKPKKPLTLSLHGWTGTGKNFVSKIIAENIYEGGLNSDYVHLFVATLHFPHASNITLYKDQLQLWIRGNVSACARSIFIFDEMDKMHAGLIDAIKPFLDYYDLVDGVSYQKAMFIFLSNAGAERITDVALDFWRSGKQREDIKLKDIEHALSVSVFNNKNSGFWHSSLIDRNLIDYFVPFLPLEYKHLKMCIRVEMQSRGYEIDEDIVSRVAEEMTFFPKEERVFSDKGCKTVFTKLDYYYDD
Take `COc1cc2c(cc1O)C(c1cccs1)N(Cc1cc3c(cc1Br)OCO3)CC2` (stereo not given): the composite z-score was determined as 0.835.
Take `CCC#CCN(Cc1ccccc1Br)[C@H](/C=C/C1CC1)[C@@H](O)Cc1ccccc1`: the composite z-score was -0.806.
The figure for `COC(=O)[C@@]1(Cc2ccccc2)[C@H]2c3cc(C(=O)N4CCCC4)n(CCc4ccccn4)c3C[C@H]2CN1C(=O)c1ccccc1` is 1.11; for `CCCCC(CC)C(O)C1C=CC2C(=O)N(c3ccccc3)C(=O)C2N1Nc1ccccc1F` (stereo not given) it is 0.136; for `[N-]=[N+]=Nc1ccccc1[C@@H]1OC(c2ccc(OCCCO)cc2)=N[C@]1(Cc1ccccc1)C(=O)N1CCCCC1` it is 0.551.
The figure for `CC1CC/C=C\[C@H]2OC34C=CCN(C(C)C)C(=O)[C@H]3N(CCO)C(=O)[C@@H]4C2C(=O)O1` (stereo not given in full) is -0.737.
The figure for `CCOC(=O)C1=C[C@@H](C(C)(C)C)N(S(=O)(=O)c2ccc(C)cc2)[C@H]1c1cccc2ccccc12` is -0.331; for `CC(C)[Si]1(C(C)C)OCc2cc(-c3ccc(-c4ccc(Cl)c(Cl)c4)o3)nc(-c3ccccc3)c21` it is -0.193.
For `CCCCCCc1nc(Cc2cc(OC)c(OC)c(OC)c2)cc2c1[Si](C(C)C)(C(C)C)OC2`, the composite z-score was 0.108.
The figure for `C=CC[C@@H](OC(=O)Nc1ccc(SC)cc1)c1ccc(O)c(F)c1` is 0.26.
The figure for `Cc1ccc(NN2C(C(O)c3c(F)cccc3Cl)C=CC3C(=O)N(C4CCCCC4)C(=O)C32)cc1` (stereo not given) is 0.0334; for `COc1ccc([Si](C)(C)[C@@H]2[C@@H](CC(=O)N(CCO)Cc3ccccc3)O[C@]3(C(=O)N(Cc4cccc(N5CCCCC5=O)c4)c4ccccc43)[C@H]2C)cc1` it is 0.961.
`NC(=O)[C@H]1[C@@H]2C(=O)O[C@@H](c3ccccc3)[C@@H](c3ccccc3)N2[C@@H](c2ccc(OCCO)cc2)[C@]12C(=O)Nc1ccc(C#CCCO)cc12`: the composite z-score was 0.579.
The figure for `COc1cc(C(O)C2C=CC3C(=O)N(C)C(=O)C3N2Nc2ccccc2)cc(OC)c1OC` (stereo not given) is 0.892; for `C#Cc1cc2ccccc2oc1=O` it is 0.173.
The compound `CC(=O)NCCCC[C@@H]1NC(=O)[C@@H]2C[C@H](C(=O)NCCCCCN)[C@H](c3cccc(OCCO)c3)N2C1=O` showed a composite z-score of 0.738.
`COc1ccc(CCNC(=O)[C@@]2(c3ccc([N+](=O)[O-])cc3)CC(=O)N(C3CCCCC3)[C@@H]2c2ccc(CO)cc2)cc1` had a composite z-score of 0.358.
`NCCCCCNC(=O)[C@@H]1C[C@@H]2C(=O)N[C@@H](CCCCN)C(=O)N2[C@@H]1c1ccc(O)cc1` returned a composite z-score of 0.811.
Turning to `NCCCCCNC(=O)[C@H]1C[C@H]2C(=O)N3CCC[C@H]3C(=O)N2[C@H]1c1cccc(OCCO)c1`, the composite z-score is 1.05.
The figure for `COCCOC(=O)N1C(=O)[C@@]2(c3cc(C#CCCO)ccc31)[C@H](c1ccc(OCCO)cc1)N1[C@H](c3ccccc3)[C@H](c3ccccc3)OC(=O)[C@H]1[C@@H]2C(=O)Nc1nc2ccccc2s1` is 0.266; for `COC(=O)C1=CC(CCCO)=CC(c2cccs2)N(C)C=C1C(=O)OC` (stereo not given) it is -0.186.
The figure for `COCCOC(=O)N1C(=O)[C@@]2(c3cc(C#CC4(O)CCCCCC4)ccc31)[C@H](c1ccc(O)cc1)N1[C@H](c3ccccc3)[C@H](c3ccccc3)OC(=O)[C@H]1[C@@H]2C(=O)N1CCN(c2ncccn2)CC1` is 0.49.
The figure for `COc1ccc([Si](C)(C)[C@@H]2[C@@H](CCO)O[C@]3(C(=O)N(Cc4cccc(NC(=O)[C@H](C)O)c4)c4ccccc43)[C@H]2C)cc1` is 0.23.
Take `Cc1ccc(S[C@]2(C(=O)O)CC(=O)N(C3CCCCC3)[C@@H]2c2ccc(CO)cc2I)cc1`: the composite z-score is 0.222.
Take `O=C1C[C@]2(c3ccc([N+](=O)[O-])cc3)C(=O)N(C3CC3)c3cc(CO)ccc3[C@H]2N1CC12CC3CC(CC(C3)C1)C2`: the composite z-score is -1.26.
The compound `COCCCNC(=O)[C@@]1(Sc2ccc(C)cc2)CC(=O)N(C2Cc3ccccc3C2)[C@@H]1c1ccc(CO)cc1` came in with a composite z-score of -1.86.
As to `O=C1OCCC=C[C@H]2OC34C=CCN(c5ccc6ccccc6c5)C(=O)[C@H]3N(CCCO)C(=O)[C@@H]4C12` (stereo not given in full), the composite z-score was -1.44.
`COC(=O)[C@@]1(Cc2ccc(F)cc2)[C@H]2c3cc(C(=O)N(C)C)n(CCc4ccc(OC)c(Br)c4)c3C[C@H]2CN1C(=O)c1ccccc1`: the composite z-score is 0.005.
The figure for `[N-]=[N+]=Nc1ccccc1C[C@@]1(C(N)=O)N=C(c2ccc(OCCCO)cc2)O[C@@H]1c1ccccc1N=[N+]=[N-]` is 0.252; for `O=C(NCc1ccc(F)cc1)[C@H]1C[C@H]2C(=O)NCC(=O)N2[C@H]1c1ccc(O)cc1` it is 0.134.
`C=CCNC(=O)[C@@H]1[C@H]2C(=O)O[C@H](c3ccccc3)[C@H](c3ccccc3)N2[C@H](c2ccccc2OCCO)[C@@]12C(=O)Nc1ccc(C#CCCO)cc12` displayed a composite z-score of 0.188.
The figure for `CCOC(=O)C[C@H]1[C@H](OC(=O)Cc2ccc3c(c2)OCO3)[C@@H](NC(=O)C2CCCCC2)c2cc(OCCCO)ccc2N1C(=O)c1ccccc1` is -0.0429.
With `COc1ccc([Si](C)(C)[C@@H]2[C@@H](CCO)O[C@]3(C(=O)N(Cc4ccccc4)c4ccc(N5CCOC5=O)cc43)[C@H]2C)cc1`, the composite z-score was found to be 0.151.
`C=C(/C(=C/C[C@H](OC(C)=O)c1ccc(CO)o1)c1cnc2ccccc2c1)C(C)C` gave a composite z-score of 1.27.
The figure for `CCCCCCCCCCC(O)C1C=CC2C(=O)N(c3ccccc3)C(=O)C2N1Nc1ccc(C#N)cc1` (stereo not given) is 0.225.

For the origin of these results see PubChem BioAssay.
